# Assay outcomes from PubChem.
# Pf Dd2 inh: qHTS Primary assay for Inhibitors of Plasmodium falciparum Dd2 growth in vitro; P. falciparum Dd2 growth, SYBR Green, 72 h; Potency, µM (titrated, usually from 28.9 µM), actives largely listed as inhibitors; 120,000 compounds, 4.3% hits; AID 1347417, 2020; active means well fitted inhibition curve with a large enough effect; further: nearly all actives have a fitted effect of over 65% in size
#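 Readout: SYBR Green fluorescence, 485 nm excitation, 535 nm emission, after ~16 h lysis at 37C. Before that, Dd2-infected red cells (2.5% hematocrit) grew 72 h with compound, 29 uM top final concentration.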
# Hits are given with their value; – = inactive; [ ] = dose if it differs, or a comment. The sample as a whole holds a higher share of hits than the screen did.
SMILES,Pf Dd2 inh
Cc1ccc(CNC(=O)N2C[C@@H](Oc3cccnc3)C[C@H]2C(=O)N2CCOCC2)cc1,–
O=C(Nc1c(C(=O)N2CCN(c3ccccc3)CC2)oc2ccccc12)c1ccccc1F,–
COc1ccc(F)cc1S(=O)(=O)NC1CCc2nnc(C3CC3)n2CC1 (centres undefined),–
CCCS(=O)(=O)N1CC[C@@H](CC(=O)O)[C@@H](CC2=NCCc3cc(OC)ccc32)C1,–
O=C(NC1CCN(c2cc(-c3ccccc3)[nH]n2)C1)c1ccccc1F (centres undefined),–
CS(=O)(=O)N1CCC(OC2CCN(C(=O)c3cccnc3)CC2)CC1,–
Cc1ccc(Cl)cc1N1CCN(C(=O)CCS(=O)(=O)c2cc(Br)cc3c2N(C(=O)C2CC2)CC3)CC1,10µM
Cn1cnc2cc(-c3cccc4[nH]ncc34)cc(C(=O)NCc3cccnc3)c21,–
Cc1ccc(Cl)cc1NC(=O)c1nnn(Cc2ccccc2)c1N,1.1µM
Cc1ccc(-n2c(=O)c3cccnc3n2CC(=O)Nc2cccc(C)c2C)cc1,3.5µM
CCN(CC)c1cc(CCC(=O)NCCOC)ccn1,–
CC1=C(c2ccc(C)c(C)c2)S(=O)(=O)N=C1N1CCC(C(=O)NCc2ccccc2C)CC1,–
COc1cc(=O)n2c(c1C(=O)N1CCN(c3ccc(C)cc3)CC1)CCCC2,–
CCCS(=O)(=O)N1C[C@@H](Oc2ccccc2)C[C@H]1C(=O)NCCOC,–
O=C(NCCC1=CCCCC1)c1cc2n(n1)CC(c1ccc(Cl)cc1)OC2 (centres undefined),–
O=C1NCCC[C@@H]1NC(=O)[C@@H]1CN(C(=O)c2cccs2)CCN1C(=O)c1ccccc1,–
O=C(Nc1ccc2oc(-c3cccc4c(Br)cccc34)nc2c1)c1cccc(Cl)c1,–
COc1ccc(C(=O)N2CCC(c3n[nH]c(=O)n3Cc3ccc(F)cc3)CC2)cn1,–
O=C(Nc1cccc(-c2nnc3n2CCCC3)c1)Nc1ccccc1F,–
COc1cc(C2c3c(-c4ccccc4O)n[nH]c3C(=O)N2Cc2ccncc2)cc(OC)c1OC (centres undefined),–
Cc1ccc(F)cc1S(=O)(=O)N1CCC(n2cnnc2C(C)C)CC1,–
O=C(Nc1sc2c(c1C(=O)N1CCCCC1)CCCC2)c1ccccc1Cl,–
Cc1ccc(-c2nc(-c3cccs3)c(-c3cccs3)[nH]2)cc1,–
COc1ccc(CCN2C(=O)c3[nH]nc(-c4ccccc4O)c3C2c2ccccc2)cc1 (centres undefined),8.9µM
Cc1ccc(-n2nc(C)c([C@@H]3C=C[C@@H](N)C3)c2C)cc1Cl,–
SMILES,Pf Dd2 inh
Cc1cc(C)c(CN2CCC3(CCCN(C)C3=O)C2)c(-n2cccn2)c1 (centres undefined),–
Cc1ccccc1C(=O)Nc1sc2c(c1C(=O)NCc1ccco1)CCC(C(C)(C)C)C2 (centres undefined),11.2µM
COc1ccc(C(=O)N2CCc3ccc(C(=O)NCc4cccs4)cc32)cc1,–
CC(C)(C)OC(=O)N1CCC(c2c(C(=O)Nc3ccc4c(c3)OCCO4)cnn2-c2ccc(F)cc2)CC1,7.9µM
CCN(CC)C(=O)CCc1ccc2c(c1)CN(C(=O)NC(C)C)CCO2,–
Cc1ccc(CN2C(=O)NC3(CCN(C(=O)c4ccc(C#N)cc4)CC3)C2=O)cc1,–
COCCC(=O)N1CCCCCCNC(=O)[C@@H]2C[C@@H](c3nc(-c4cccnc4)no3)C[C@@H]21,–
Cn1nc(C2CCNC2)c2c(C(=O)N3CCOCC3)cc(C3CC3)nc21 (centres undefined),–
CCN(CC)CC(C)NCc1ccccc1 (centres undefined),–
CCN1CCN(c2cc(C)c3cc(NC(=O)/C=C/c4cccc(Cl)c4)ccc3n2)CC1,3.2µM
CC(C)NC(=O)c1coc(COc2ccc3c(c2)C(c2cccc(F)c2)N(C(=O)C2CC2)CC3)n1 (centres undefined),–
CCN(CC)CC[C@H]1CN(C(=O)c2ccc(OC)cc2)CC[C@H]1CC(=O)O,–
COc1ccc(C(=O)Nc2ccc3nc(N4CCCCC4)cc(C)c3c2)c(OC)c1,–
CCCn1c(C)cnc1CC1CCN(C(=O)NC)C1 (centres undefined),–
c1cnc2nc(C3CCNCC3)[nH]c2c1,–
COc1cccc(Nc2csc(CN3CCCC(C)(NC(C)=O)C3)c2)c1 (centres undefined),7.9µM
CN1C(=O)CC(C(=O)O)C12CCN(Cc1cccc(-c3ccccc3)c1)CC2 (centres undefined),–
CNC(=O)c1cc(-c2ccc(N3CCOCC3)cc2)cc2c1OCCN2Cc1cccnc1,10µM
COc1ccc(-c2ccc3c(N)c(C(=O)Nc4cc(F)ccc4C)sc3n2)cc1,–
COCCc1noc(C2CN(C(=O)C(C)C)C2)n1,–
FC(F)(F)Oc1cccc(CN2CCC[C@H]2c2nc(-c3ccc(N4CCOCC4)nc3)no2)c1,–
CN(Cc1cc(C2CC2)n[nH]1)c1nccc(-c2cccnc2)n1,–
COc1ccccc1-c1noc(CCCC(=O)N2CCc3nc[nH]c3C2)n1,–
COC(=O)c1ccc2nc(C[C@@H]3C[C@@H](C(C)C)[C@H](CNC(=O)[C@@H]4CCCC[C@@H]4C(=O)O)C=C3C)[nH]c2c1,–
O=C(NCc1ccccc1)N1CCC(O)(c2csc(CN3CC[C@@H](O)C3)n2)CC1,–
SMILES,Pf Dd2 inh
Cc1nn2c(c1-c1ccccc1Oc1ccccc1)N(C(=O)C1CCC1)CCC2,–
CC(C)CNC(=O)C(NC(=O)c1ccccc1Cl)C1CCN(C(=O)c2ccc(Cl)cc2)CC1 (centres undefined),–
COCCNC(=O)Cc1ccc(N(Cc2ccc(C)cc2)C(=O)c2ccco2)cc1,5.6µM
CNC(=O)c1cccc(-c2cnc(Nc3cccnc3OC)c3c2CCO3)c1,–
CC(C)CNC(=O)N1CC(Oc2ccccc2-c2nc(-c3ccccc3)no2)C1,–
COC(C(=O)Nc1ccnn1C1CCN(C(=O)C2CCC2)CC1)c1ccccc1 (centres undefined),–
CCCc1nnc(C[C@@H]2C[C@@H](C(C)C)[C@H](CN3CCN(C(C)=O)CC3)C=C2C)o1,11µM
CC(=O)Nc1ccc(CN2CCOC[C@H]2c2ncc(-c3cccc(Cl)c3)[nH]2)cc1,–
Cc1ccc(C(=O)N2CC[C@@](C)(O)[C@@H](Cc3ccccc3)C2)cc1C,8.9µM
CC1=C[C@@H](CNC(=O)Cc2ccccc2)[C@H](C(C)C)C[C@H]1Cc1nc2ccncc2[nH]1,–
Brc1csc(CN2CCc3nc(Nc4ccccc4)ncc3C2)c1,10µM
COc1ccccc1C(=O)N1C2CCCC1CC(=O)C2,–
COc1ccc(-c2[nH]nc3ncc(C(=O)N4CC(O)C4)nc23)c(C)c1,–
O=C(CCC1CCCC1)N1CCc2c([nH]c3ccccc23)C1c1ccc(F)cc1 (centres undefined),11µM
Cc1ccncc1-c1c(C)nn2c1N(Cc1cccc(O)c1)CCC2,–
Cn1nc2c(c1NC(=O)Cn1nc3c(cc1=O)CCCCC3)CSC2,–
C[C@@H](O)CNc1nccc(C2(c3ccccc3Cl)CCNCC2)n1,–
